# Source: the supplement of paper PMC11417369
# ± gives the standard deviation of the averaged measurements. The full ranking holds about 25,000 sequences; the median of “ln(normalized median fluorescence intensity)” is about 7.9, and the highest 2% start at about 11. Only a selection was taken, and the highest values are over-represented in it overall.
# Tested on: PfAP2-I AP2 domain 3 (GST-tagged)
# Assay: gcPBM binding intensity (ln(normalized median fluorescence intensity)); higher = stronger DNA binding
# How it was run: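 Binding intensity is defined as the maximum Masliner-normalised natural-log median intensity across replicate spots for either probe orientation. It was measured on an Agilent 4 × 180k array of primer-extended double-stranded 36-bp intergenic genomic probes and negative controls, to which GST-tagged P. falciparum DNA-binding domains made in E. coli were applied for 1 h in 1× PBS with 1% milk, 0.2 mg/ml BSA, 0.5% salmon testes DNA and 0.03% Triton X-100. Detection was by Alexa488 anti-GST antibody and scanning at 488 nm.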
row,Sequence,gcPBM binding intensity (ln)
1,ATAAGAATATATAGAGTGCGTTGAAGAATTATAATA,9.89 ± 0.27
2,ATAATAAATTCTACGCGTACAAAACCATGAACATTA [XGTACX_site7505],8.02 ± 0.38
3,TAGATATATAAATACACACACATACACAAAAAAAAA [CACACA_site7652],8.21 ± 0.45
4,TATACGTATTACAGAGTGCAATAAACAGTATATATT,10.9 ± 0.66
5,ATTTTACATATTTGCACACATATATTTAAATACATA [CACACA_site4627],9.85 ± 0.28
6,TTTTTATTTTCATATGTGCACTTATATATATATATA,10.82 ± 0.099
7,TATATTAACAAAATGGTGCAATAATTTCTATATTAT [GTGCAC_site9857],11.3 ± 0.61
8,ATCTATGATATATACACACACATGTATAAATAAATA [CACACA_site7012],7.75 ± 0.47
9,TTATATATTTTTACCATACACACATATAATAAATAT [CACACA_site3721],8.04 ± 0.63
10,AATAGCAATTTGGGGTGTACACACACCTTATTTAAA [XGTACX_site2234],8.04 ± 0.23
11,TTTTCTATTTAATTGGTGCACTGATATATACACATA [GTGCAC_site9533],11.3 ± 0.54
12,ATATATTACAAATGGAGTACTAAAAATATTCTATAT [XGTACX_site6669],8.02 ± 0.38
13,ATACATACATATGTATGTACGTATGTATGTATGTAT [XGTACX_site3853],8 ± 0.2
14,TAAAAGAAATAAGGTGCACACATATACATATATATA [CACACA_site8037],10.19 ± 0.071
15,TAATGGATTATACGTGCACACATATATACAAATAAA [CACACA_site8116],10.97 ± 0.035
16,AATAATATATATATATATATATATAGATATGTATAT [GTGCAC_negctrl_site653],8.04 ± 0.25
17,AATAGCTAGCTGTGCACACAAACATATTTTCCAAAT [CACACA_site880],9.55 ± 0.16
18,AAAAGGAAAATACTAGCACACAATATATAATAAACA [CACACA_site285],7.99 ± 0.49
19,TATTCAATACTTAATGCACACAATAAAAAAAATATG [CACACA_site2467],10.9 ± 0.71
20,GTATTTAGATGATTAACACACATATGTGTATTAATA [CACACA_site6733],7.92 ± 0.41
21,TTATAATTTTAATGTGCACACAATTAAAATATTATA [CACACA_site5172],10.79 ± 0.085
22,TTTTTTTTTTTTGAAGTGCATTACTTTTTTTGTATT [GTGCAC_site9811],11 ± 0.44
23,TTTTGTACAAAAATAATGCACACTATATCAAGTTTT [CACACA_site3595],11 ± 0.51
24,CATTTTATAAAAAGCACACATATAGTTATATGCACA [CACACA_site3691],10.7 ± 0.91
25,TATAAACTTAATTTGAGTACTTAATAATAATTTTGT [XGTACX_site3730],7.38 ± 0.47

row,Sequence,gcPBM binding intensity (ln)
1,ACACGTTTATATAAAAAATTAAAATTTTTCTTATTT [CACACA_negctrl_site1523],7.95 ± 0.32
2,ATCGGTAATATTAACACACACATTTATTTATATTTA [CACACA_site6638],7.96 ± 0.58
3,TTTATGCACGCGTGCACACACATATGAAAAAAGGTA [CACACA_site3315],10.9 ± 0.72
4,ACAAATTGTTAAAGGTGTACAATACATATATAAGAA [XGTACX_site4906],8.46 ± 0.56
5,AAAATTGTGCTTTCACGGACACAAGATCGAAATAGA [XGTACX_site4068],8.62 ± 0.16
6,TATTGTATATAATAAACACACAATATTAAAAATATA [CACACA_site1057],7.4 ± 0.52
7,TTTATTTTAACTTGTTCACACATTTGAATAAATAAA [CACACA_site5064],7.71 ± 0.33
8,ACAAAAAAATAAGGTGCACACAAAAAAAAAAAAAAA [CACACA_site8171],10.7 ± 0.76
9,TTTAACTTTTATATAACACACATATTGTAATTATGT [CACACA_site6486],7.92 ± 0.33
10,ATTTTTTTTTTTTTTTTTTTTGCACCATAAAATAAT [CACACA_negctrl_site1324],11.2 ± 0.56
11,TCTAATTTAAAATACACACACATATCTATAATATAT [CACACA_site7029],7.63 ± 0.28
12,ATATATATAATATGATGTACTATTTTGATAAAAAAT [XGTACX_site3975],8.23 ± 0.54
13,ATATTGAAATTAAAAAAATATATGAACAAATGATGA [CACACA_negctrl_site602],7.69 ± 0.59
14,TTCTTCTGTTTTATTACACACCATTTTGTGGATACA [CACACA_site5181],8.38 ± 0.71
15,TAAAGGAAATAAAAAACATGCAAATATGAAATATAT [TGCATGCA_site745],7.61 ± 1.1
16,AACCAATTATATTTACGTACGTACGGTTTTTTATAT [XGTACX_site1291],7.94 ± 0.48
17,TATTAATTATATTTATGTACATAATCATATTATTAT [XGTACX_site7938],7.66 ± 0.39
18,AAAAAAAAAAATATAACACACAAAAAATTGTATCGA [CACACA_site1144],7.53 ± 0.26
19,ACATACATATGTAAATGTACAAAATATCCATAGATT [XGTACX_site2782],7.54 ± 0.77
20,AGAAAAAAAAAAAAAAAAAAAAAATTGAATATATAT [TGCATGCA_negctrl_site55],7.67 ± 0.81
21,AAAGAAATAAGGTGCACACATATACATATATATATA [CACACA_site429],10.3 ± 0.29
22,TGTGTCCATTGAACAGTGCAATAAAAACTTTTACAT,11.2 ± 0.59
23,TTTAGCACAAACAAAAAAAAAATAGAAAAAAATATA [CACACA_negctrl_site1772],7.59 ± 0.61
24,TAAATTTTAATATGCACACAAAATGTTATATTAAAA [CACACA_site4366],9.13 ± 0.35
25,AGATATTTATTGAGTGCATGTTATAAAGGGAAAAAA [TGCATGCA_site88],9.04 ± 0.17

row,Sequence,gcPBM binding intensity (ln)
1,TCTTTCTCTCTTCAAAGTACATATAATATATACTTC [XGTACX_site7982],7.88 ± 0.52
2,TAAAAAATAAAATACACACACATATATATATATATA [CACACA_site1323],9.33 ± 0.2
3,TTTCATATTTTGTCCTGTTTTTTTTTTTTTTTTCTT [CACACA_negctrl_site993],7.53 ± 0.59
4,TTTTAGTTAATTCATGCATGTAAAGTTTTATTTATA [TGCATGCA_site252],7.72 ± 0.54
5,CTTGTGCTTTATAGGGTGCACATTTTGTTTTGGTAA [GTGCAC_site9899],11 ± 0.46
6,TTATATAATTTAATAGTGCAATTATATTAATTTTTC,9.82 ± 0.42
7,ATACACACTCAAAAAAGTACTTAACTACATGAATTG [XGTACX_site6366],7.79 ± 0.55
8,TACACACCTAACTATGCATGCATCAATATAGTGGAT [TGCATGCA_site443],7.76 ± 0.75
9,TAAATCAAAATAATTTAACACACAATTTTAATACTG [CACACA_site8744],7.34 ± 0.54
10,ACCAATAATATACATACACACATAAAGGTTTATATA [CACACA_site315],7.95 ± 0.44
11,AACAAAATAAAAAGTAATCTTATTTATTAAAATTTT [CACACA_negctrl_site419],7.25 ± 0.43
12,TTCATTTTATTTTAAGTGCATATTTTTATTTTTTTG,8.82 ± 0.099
13,TATTTTTATAAGAGCATGCACTGTTTAAAATGGTAT,8.37 ± 0.45
14,GTTATAATTGAACTAGTGCATAAATATATTTTAATT [GTGCAC_site9851],11.1 ± 0.45
15,TGATTCAATTTATGCACACTAAAAATTAATTATATT [CACACA_site271],9.65 ± 0.23
16,ATCTGTCGACAGGACAGTACACAGTAGCCAGTAACT [XGTACX_site2001],7.63 ± 0.76
17,TTTCTCCATATTAAAGTGCATTAATAACAAAAATAA [GTGCAC_site9934],11.4 ± 0.81
18,TATAATTATATTTGGAGTACAAATTTTTTTTTTTTT [XGTACX_site7494],7.765 ± 0.007
19,AAAATAAACTATAGTACACACTTATTATTATGAAAT [CACACA_site5488],7.92 ± 0.3
20,AGGCACGTGTTATATACACACATAATCAAATAAACT [CACACA_site7852],8.11 ± 0.61
21,TGTGCCCAAAATTATGCACACACCTAAAATTAATTT [CACACA_site2914],10.3 ± 0.4
22,GATTAATACACATTCTTCCGACATAATAAGAAAAAG [GTGCAC_negctrl_site7],8.04 ± 0.38
23,AATATATAAATTAATACATGCACATATAGAAAGGGA [TGCATGCA_site472],8.7 ± 0.52
24,ATGAAACACTCCATAGTGCAAAATATATATTATATT,10.27 ± 0.057
25,TATATATATAAATACACACACACCGTCCGTGTTAAA [CACACA_site5623],8.54 ± 0.53

row,Sequence,gcPBM binding intensity (ln)
1,AAAGTATATAGGATACGTACATACATAAATAAATAA [XGTACX_site8216],7.84 ± 0.73
2,TTATATTTTACAAATGCACACATAATTTTTTTTTTT [CACACA_site8890],9.04 ± 0.19
3,AGTAGGCATATTGGTTGTACAAAAAAATTATGCACC [XGTACX_site8925],11.2 ± 0.61
4,AATATAAAAATGCACACACACAAAAAAAAAAAAAAA [CACACA_site6546],9.03 ± 0.16
5,TGTATGTTATATACAACACACAAAAAAAAACAAGTT [CACACA_site301],7.62 ± 0.7
6,ATCGGTAATATTAACACACACATTTATATATATTTA [CACACA_site1084],8.02 ± 0.41
7,TTTGAAATATATTTAGTGCATATATATTGATTATAA [GTGCAC_site9604],10.4 ± 0.34
8,TATGAATGGTTAAGTACACACATATTAATATAGGTA [CACACA_site7606],7.79 ± 0.49
9,ATAAAGAATATAAATACACACTTAAATATAGATTAT [CACACA_site7804],7.6 ± 0.45
10,ATCAACATTACATTTAGTACACATATATTTCTATGT [XGTACX_site4436],8.16 ± 0.36
11,AAAAAAAAAAAAAAAAAAAGAAAAGAAAATAGGGTT [GTGCAC_negctrl_site421],8.96 ± 0.22
12,AGAATTTTAGATTTAGCACACATTTTTTTTTTTTTT [CACACA_site4081],8.34 ± 0.45
13,ATATATATATAAAGTTGTACATTTTTTATTTTTTCA [XGTACX_site7847],9.09 ± 0.16
14,TTACGCTGCTATATAGTGCACATAATATATGACCTG,11 ± 0.24
15,TTAATTATTATATAAGTGCAATAATAAAAAGTTGTA [GTGCAC_site9552],10.7 ± 0.76
16,ACTATAAATATATAAATATATATATATATATATATA [GTGCAC_negctrl_site65],9.34 ± 0.8
17,ATATATATATATATATGTACATATTGTATTAATTAT [XGTACX_site1919],9.31 ± 0.11
18,CCATTTGATAATAATGCACACCACATATATTTATAT [CACACA_site9002],11 ± 0.4
19,TTTTTTTTTTTTTTGTGTACATATAATGCACATTAT [XGTACX_site6505],11.1 ± 0.93
20,ATTTTTTTACTGTAACCATATTTTTCCCTTTTATTC [CACACA_negctrl_site1143],7.95 ± 0.79
21,AAAAAAAGTTGATACTGTACTCGTGCATTATGAATA [XGTACX_site5558],11.3 ± 0.57
22,AACAACAACTAATATGCACACATTTAAAAACAAAAT [CACACA_site2440],9.42 ± 0.26
